PubChem BioAssay (Tox21)
Records with an inconclusive call do not appear. Calls of active or inactive are those of the source. Calls follow the shape of the dose curve; as a rule, active = well fitted activation curve with a large enough effect in the repeat runs; inconclusive = weak or mixed curves; inactive = no such curve, though single readings can be large or run the other way.

What follows are compounds tested against Nuclear receptor subfamily 1 group I member 3 (Homo sapiens) (UniProt Q14994) (assay: qHTS assay to identify small molecule agonists of the constitutive androstane receptor (CAR) signaling pathway (AID 1224839; also: nearly all actives have a fitted effect of over 15% in size;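 as to activation: HepG2 cells stably carrying human CAR and a CYP2B6 luciferase reporter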)). Conditions: HepG2 hCAR CYP2B6-luciferase, agonist mode, 24 h; series mostly up to 92.4 µM; activation: at the top concentration.
Text: National Center for Advancing Translational Sciences [NCATS] NIH Chemical Genomics Center [NCGC] U.S. Environmental Protection Agency [EPA] National Institutes of Environmental Health Sciences [NIEHS] National Toxicology Program [NTP] Assay overview: The constitutive androstane receptor (CAR) is a nuclear receptor which regulates multiple drug metabolizing enzymes (DMEs) and transporters. Activating CAR will generally increase the transcription and subsequent translation of CYP2B6 and CYP3A4. These two DMEs represent about 50% of the drug metabolizing potential in the body. […] Recently, there have also been studies performed indicating CARs role in energy metabolism and cancer therapy. Therefore, inducing CARs activity could have a potential effect on diabetes and cancer. Identifying environmental toxins and compounds which modulate CAR, through the use of the Tox21 10K compound collection, will be an important step in determining the toxicity and potential therapeutic effects these factors will have on the human body.
Assay Protocol Summary: A double-stable (hCAR and CYP2B6-2.2kb) transfected cell line, derived from human hepatoma (HepG2) cells, was utilized for the duration of the quantitative high-throughput screens. The HepG2-CYP2B6-hCAR cells suspended in DMEM culture medium supplemented with 10% FBS, 5 ug/mL blasticidin, 0.5 mg/mL geneticin, 100 U/mL penicillin and 100 ug/mL streptomycin were dispensed at 2500 cells/4 uL/well in 1536-well white solid bottom plates using a Multidrop Combi. After the assay plates were incubated at 37 C/5% CO2 for 4 hrs, 23 nL of compounds at 15 concentrations (from 5-48 columns) or positive control (from 1 to 4 columns) were transferred to the assay plates using a Pintool station. One uL of PK11195, was added using a Flying Reagent Dispenser to generate a final concentration of 0.75 uM PK11195 inside each well. After a 24 hr incubation period at 37 C/5% CO2, four uL of ONE-Glo reagent was added into the assay plates using a Flying Reagent Dispenser. After a 30 min incubation period at room temperature, the luminescence intensity in the assay plates was measured using a ViewLux plate reader.
% is scaled to controls: 0 for no effect and ±100 for the full control effect; potency is read from the fitted curve at half-maximal effect.

Nuclear receptor subfamily 1 group I member 3 (Homo sapiens), sequence (Q14994 whole entry, looked up): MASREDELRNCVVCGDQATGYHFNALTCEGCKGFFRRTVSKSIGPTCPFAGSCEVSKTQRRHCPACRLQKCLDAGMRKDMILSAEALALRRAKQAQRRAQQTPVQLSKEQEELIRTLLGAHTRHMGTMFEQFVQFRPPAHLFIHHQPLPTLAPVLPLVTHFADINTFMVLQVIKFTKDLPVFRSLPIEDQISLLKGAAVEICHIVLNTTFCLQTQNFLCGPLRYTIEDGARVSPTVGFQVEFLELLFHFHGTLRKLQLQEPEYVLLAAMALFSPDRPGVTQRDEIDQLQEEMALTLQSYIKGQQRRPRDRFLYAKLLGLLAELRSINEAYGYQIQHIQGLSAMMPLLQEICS

Row | SMILES | Potency | activation
1 | CCc1cccc(C)c1N(C(=O)CCl)[C@@H](C)COC | 19.3 µM (active) | 
2 | CC(Cc1ccc2c(c1)OCO2)NO (stereo not given) |  | 2.5% (inactive)
3 | CCCCC/C=C\C/C=C\C/C=C\C/C=C\CCCC(=O)NCC(=O)O |  | 1.74% [at 42.5 µM] (inactive)
4 | CC(C)N(C(=O)CCl)c1ccccc1 | inactive | 
5 | c1ccc(Nc2ccc(Nc3ccccc3)cc2)cc1 | 24.2 µM (active) | 
6 | S=C=NCCc1ccccc1 | 9.71 µM (active) | 
7 | CN |  | 9.61% (inactive)
8 | CCOP(=S)(OCC)Oc1cc(C)nc(N(CC)CC)n1 | 19.3 µM (active) | 
9 | Cc1c([N+](=O)[O-])cc2c(c1[N+](=O)[O-])C(C)(C)CC2(C)C | 12.2 µM (active) | 
10 | CCN1CCC2(CC1)COc1cc3c(cc12)N(C(=O)c1ccc(-c2ccc(-c4nnc(C)o4)cc2C)cc1)CC3 |  | -24.1% (inactive)
11 | O=S1(=O)OCC2C(CO1)C1(Cl)C(Cl)=C(Cl)C2(Cl)C1(Cl)Cl (stereo not given) | 17.2 µM (active) | 
12 | COc1ccc2c(c1OC)C(=O)O[C@@H]2[C@H]1c2cc3c(cc2CCN1C)OCO3 |  | -0.0286% (inactive)
13 | CN1CCc2cc3c(cc2C1O)OCO3 (stereo not given) |  | -0.985% (inactive)
14 | Oc1ccc(Cl)c(Cl)c1 |  | 6.96% (inactive)
15 | CSC1=N[C@@](C)(c2ccccc2)C(=O)N1Nc1ccccc1 | 19.3 µM (active) | 
16 | Cc1c([N+](=O)[O-])c(C)c([N+](=O)[O-])c(C(C)(C)C)c1[N+](=O)[O-] | 34.4 µM (active) | 
17 | N#Cc1sc2c(=O)c3ccccc3c(=O)c=2sc1C#N | 2.17 µM (active) | 
18 | COC(=O)/C=C(\C)OP(=O)(OC)OC |  | 6.42% (inactive)
19 | Nc1ccc(Cl)cc1C(=O)c1ccccc1F | 23.7 µM (active) | 
20 | COC(=O)C(C)N(C(=O)c1ccco1)c1c(C)cccc1C (stereo not given) | 15.3 µM (active) | 

Row | SMILES | Potency | activation
21 | O=C(NC(=O)c1ccccc1Cl)Nc1ccc(OC(F)(F)F)cc1 |  | 3.41% (inactive)
22 | CCC(C)Br (stereo not given) |  | -2.15% (inactive)
23 | Cc1ccc2cc3c(ccc4ccccc43)c3c2c1CC3 |  | 9.65% [at 42.5 µM] (inactive)
24 | BrCCCBr |  | -0.143% (inactive)
25 | CN(C)C(=S)SSC(=S)N(C)C | inactive | 
26 | CCC(OC(C)=O)C(CC(C)NC)(c1ccccc1)c1ccccc1 (stereo not given) |  | -21.9% (inactive)
27 | CC(Cc1ccc(OCC(=O)O)cc1)NCC(O)c1csc(C(F)(F)F)n1 (stereo not given) |  | -2.87% (inactive)
28 | CCC[CH2][Sn]([CH2]CCC)([CH2]CCC)[CH2]CCC |  | -23.1% (inactive)
29 | CCCCC(CC)COC(=O)c1ccccc1C(=O)OCC(CC)CCCC (stereo not given) | 17.2 µM (active) | 
30 | C=Cc1cccc(CCl)c1 |  | 2.1% [at 240 µM] (inactive)
31 | Cc1cccc(Cc2cnc[nH]2)c1C |  | 0.0881% [at 42.5 µM] (inactive)
32 | CCO/N=C(\CC)C1=C(O)CC(c2c(C)cc(C)cc2C)CC1=O (stereo not given) |  | 3.7% (inactive)
33 | O=[N+]([O-])c1cccc2cccc([N+](=O)[O-])c12 | 54.7 µM (active) | 
34 | CCOP(=O)(OCC)Oc1nc(Cl)c(Cl)cc1Cl |  | 5.04% (inactive)
35 | CN1[C@@H]2CC[C@H]1CC(O)C2 (stereo not given in full) |  | 2.62% (inactive)
36 | Fc1ccc(C(OCCN2CCN(CCCc3ccccc3)CC2)c2ccc(F)cc2)cc1 |  | -15.4% [at 42.5 µM] (inactive)
37 | COP(=O)(OC)Oc1ccc([N+](=O)[O-])cc1 |  | 3.28% (inactive)
38 | CC(O)C(=O)[O][Hg][c]1ccccc1 (stereo not given) |  | -20.8% (inactive)
39 | CC(C)C(Br)C(=O)NC(N)=O (stereo not given) |  | 1.13% [at 42.5 µM] (inactive)
40 | Cc1ccc([N+](=O)[O-])[c]2c1[O][Hg]2 |  | -18.6% [at 42.5 µM] (inactive)
